Test results: PubChem BioAssay (NCI)
About 79,000 compounds went through this panel and 15% of them were active in at least one assay; those are over-represented in the sample as a whole. Active and inactive are the calls of the source. No stated cut-off is given here; in the data, active means growth inhibition above about 70%; inactive means the rest. Where a SMILES comes first, the peptide text is derived from it.

How the values were obtained:
[1] = NCI Yeast Anticancer Drug Screen. Data for the rad50 strain (AID 155);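 further: 0% = growth of vehicle-only cultures of the same strain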; settings: S. cerevisiae rad50 strain growth inhibition; at 50.0 µM; active compounds read high
How it was run: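 DNA repair mutant yeast, compound exposure, growth read-out; inhibition is taken relative to vehicle.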

[2] = NCI Yeast Anticancer Drug Screen. Data for the mec2-1 strain (AID 157); settings: S. cerevisiae mec2-1 strain, at 50.0 µM, active compounds read high
How it was run: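 Test agents were screened against the mec2-1 yeast strain, with defined DNA repair or cell cycle alteration. Growth was scored as inhibition against vehicle-only controls.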

[3] = NCI Yeast Anticancer Drug Screen. Data for the sgs1 mgt1 strain (AID 161);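 further: 0% = growth of cultures given vehicle only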; settings: S. cerevisiae sgs1 mgt1 strain, at 50.0 µM, active compounds read high
How it was run: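 Mutant yeast exposed to compound; growth scored against vehicle-only wells.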

[4] = NCI Yeast Anticancer Drug Screen. Data for the cln2 rad14 strain (AID 165);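 further: 0% = growth equal to vehicle treated cultures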; settings: S. cerevisiae cln2 rad14 strain, at 50.0 µM, active compounds read high
How it was run: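 Growth of compound-exposed yeast (cln2 rad14 genotype) measured and expressed as inhibition relative to vehicle.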

[5] = NCI Yeast Anticancer Drug Screen. Data for the bub3 strain (AID 167); settings: S. cerevisiae bub3 mutant strain, at 50.0 µM, active compounds read high
How it was run: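 In this screen, a yeast mutant lacking normal mitotic checkpoint function is challenged with compound. Relative growth versus vehicle gives the inhibition value.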

[6] = NCI Yeast Anticancer Drug Screen. Data for the mlh1 rad18 strain (AID 175); settings: S. cerevisiae mlh1 rad18 strain growth inhibition; at 50.0 µM; active compounds read high
How it was run: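 In this whole-cell yeast screen, a strain with altered DNA damage repair is challenged with compound, and its growth is measured against matched vehicle-treated controls.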

Measured: growth inhibition

COc1ccc(CCN=C(N)CCl)cc1
inactive: [1] 11.8% | [2] 10.8% | [3] 7.4% | [4] 6.65% | [5] 18.9% | [6] -2%

CC(=O)NC1C(O)OC(COCc2ccccc2)C(OCc2ccccc2)C1OCc1ccccc1 (configuration not stated)
inactive: [1] 6.9% | [2] -1.8% | [3] -10.4% | [4] 7.25% | [5] -5.35% | [6] -15.1%

CCOC(=O)C1C/C(C)=C(/C)SCCCS1 (configuration not stated)
inactive: [1] 18.8% | [2] 3.2% | [3] -5.5% | [4] 21.1% | [5] 5.05% | [6] -67.2%

COC(=O)N1C2c3ccccc3C(c3ccccc32)N1C(=O)OC
inactive: [1] 6% | [2] 21.5% | [3] 11.3% | [4] -54.8% | [5] 32.8% | [6] 33.8%

Cc1cc2c(cc1N)C(C)(C)CCC2(C)C
inactive: [1] -4.65% | [2] -18.2% | [3] 10.2% | [4] -24.9% | [5] -11.8% | [6] -18.1%

CC(=O)NC(CO)C(=O)NC(Cc1ccc(O)cc1)C(=O)NCC(N)=O (stereo not drawn) (Ac-Ser-Tyr-Gly-NH2; configuration not given here)
inactive: [1] -26.7% | [2] -23.5% | [3] -9.4% | [4] 18.8% | [5] 10.9% | [6] -6.8%

[Cu+2].[NH-]C(CC(=O)O)C(=O)O.[NH-]C(CC(=O)O)C(=O)O (configuration not stated)
inactive: [1] -35.3% | [2] -11.7% | [3] -13.7% | [4] 64.4% | [5] -61.3% | [6] -3.45%

CCN(Cc1ccc(S(=O)(=O)O)cc1)c1cccc(S(=O)(=O)O)c1
inactive: [1] 14.1% | [2] 26.4% | [3] 18.4% | [4] -20.9% | [5] -18.2% | [6] 9.35%

COc1cc2c(c([N+](=O)[O-])c1)NC(=O)CS2
inactive: [1] -81.2% | [2] -60.5% | [3] -17.2% | [4] -4.5% | [5] 0.95% | [6] -28.1%

O=S(=O)(OCC(F)(F)F)c1ccccc1
inactive: [1] 16.4% | [2] 8.25% | [3] 14.7% | [4] -2.8% | [5] -8.8% | [6] -10.4%

CCSC(C(OC(C)=O)C(OC(C)=O)C(COC(C)=O)OC(C)=O)n1cnc2c(=S)nc[nH]c21 (configuration not stated)
inactive: [1] 6.75% | [2] -0.45% | [3] 9.35% | [4] 18.8% | [5] -1.55% | [6] 1.7%

CCCCCCCCC1=C(CCCCCCC(=O)OC)[14CH2]1
inactive: [1] 0.25% | [2] 16.6% | [3] -11.2% | [4] 43.4% | [5] 3% | [6] 24.5%

Cc1c(F)c(Br)c([N+](=O)[O-])c(C)c1[N+](=O)[O-]
inactive: [1] -7.15% | [2] 5.45% | [3] -8.8% | [4] -4.15% | [5] -1.2% | [6] -17.9%

CS(=O)(=O)C(C#N)S(C)(=O)=O
inactive: [1] -1.85% | [2] -1.05% | [3] -6.05% | [4] -19.2% | [5] 40.9% | [6] -10.1%

CSc1nc2c([nH]1)c(=O)n(C)c(=O)n2C
inactive: [1] 8.8% | [2] 21.4% | [3] 8.4% | [4] -1.8% | [5] 16.8% | [6] 7.1%

CC(C)C1=CC23CCC4C(C)(C(=O)O)CCCC4(C)C2CC1C1C(=O)N(CCCN(C)C)C(=O)C13 (configuration not stated)
active: [1] 98.8% | [2] 99% | [3] 99% | [4] 98.2% | [5] 98% | [6] 98.6%

COc1ccc(N)cc1CO
inactive: [1] 8.85% | [2] -9.85% | [3] -15.3% | [4] -17.1% | [5] -12.3% | [6] 12.7%

COc1ccc(N2C(=O)C3c4[nH]c5ccccc5c4C4CC(C)CC(C)C4C3C2=O)cc1 (configuration not stated)
inactive: [1] 53% | [2] 0.65% | [3] 8.85% | [4] -25.2% | [5] 41% | [6] 14.7%

Nc1ccccc1N=Cc1c(O)c2ccccc2oc1=O
inactive: [1] -8.55% | [2] -11% | [3] 2.7% | [4] 4.05% | [5] 4.25% | [6] 8.2%

c1ccc(-c2nc(-c3ccccc3)n3nc4c(c3c2-c2ccccc2)CCCCCC4)cc1
inactive: [1] -6.65% | [2] 5.65% | [3] -19.6% | [4] -8.55% | [5] -0.35% | [6] 0.2%

NNC(=O)C(=O)NN=C(C(Cl)(Cl)CO)C(Cl)(Cl)CO
inactive: [1] 18.9% | [2] -0.65% | [3] 15.1% | [4] 14.1% | [5] 22.3% | [6] 20.4%

CN(C)CCC(C(=O)C(C)(C)C)c1ccccn1 (configuration not stated)
inactive: [1] -7.2% | [2] -9.2% | [3] -5.65% | [4] -19.4% | [5] -16.9% | [6] -0.6%

CCCCOC(=O)c1ccc(NC(=O)CCC(C)Cl)cc1 (configuration not stated)
inactive: [1] -15.7% | [2] 13.2% | [3] -2.1% | [4] -22.2% | [5] 16.8% | [6] 6.6%

CNC(=S)SCc1ccc(Cl)cc1
inactive: [1] -10.6% | [2] -12.5% | [3] 11.4% | [4] -36.6% | [5] 40.8% | [6] 2.7%

O=S(=O)(c1ccccc1)c1ccc(CBr)cc1
inactive: [1] 16.1% | [2] 1.85% | [3] -10.4% | [4] 17.5% | [5] -2.55% | [6] -8.9%

COC(=O)c1ccc(NCC2=CC(=O)c3ccccc3C2=O)cc1
active: [6] 88%
inactive: [1] 46.9% | [2] 38% | [3] 59% | [4] 48.4% | [5] 54%

Cc1c([N+](=O)[O-])cc2c(c1[N+](=O)[O-])C(C)(C)C(C)CC2(C)C (configuration not stated)
inactive: [1] 1.2% | [2] -15.8% | [3] 6.45% | [4] -15% | [5] 45.7% | [6] -10.9%

CSc1nc(C)c2c(n1)N(c1ccc(Cl)cc1)CC2
inactive: [1] 1.7% | [2] -32.5% | [3] -16.5% | [4] -35.3% | [5] -17.2% | [6] -30.4%

COc1ccc(/C=C2/C(=O)N(C(=O)c3ccc(Cl)cc3)N=C2C)cc1OC
inactive: [1] -18.7% | [2] -36.9% | [3] -32.6% | [4] -3.55% | [5] -17.1% | [6] -35.5%

O=c1[nH]c(=O)n(C2OC(CO)C(O)C2O)cc1OCCCc1ccccc1 (configuration not stated)
inactive: [1] -23.1% | [2] -1.8% | [3] 16.4% | [4] 31.2% | [5] -5.45% | [6] 8.75%

O=C(O)Cn1cc(I)c(=O)c(I)c1
inactive: [1] -40.4% | [2] -43.7% | [3] -7.2% | [4] 3.15% | [5] -10.3% | [6] -28%

CC(C)c1ccc2nc3ccc(C(=O)NCCN(C)C)cn3c(=O)c2c1
inactive: [1] -15.8% | [2] -0.25% | [3] -10.4% | [4] 2.65% | [5] -1% | [6] 9%

CCc1cccc(CC)c1NC(=O)c1ccc(C)cc1
inactive: [1] -6.25% | [2] -30% | [3] 9.4% | [4] 7.2% | [5] -1.35% | [6] -4%

CCOC1=NC(C)C(C)N1 (configuration not stated)
inactive: [1] -5.1% | [2] -11.1% | [3] -13.4% | [4] 9.05% | [5] 6.25% | [6] -21.1%

C=CCCCCCCCCC(=O)OCC(C)C
inactive: [1] 11.3% | [2] 22.4% | [3] 15.9% | [4] -27.2% | [5] -24.1% | [6] 17.4%

COc1ccc(OC)c(/C=C/c2ccc(NC(=O)C(Cl)(Cl)Cl)cc2)c1
inactive: [1] -11.1% | [2] -3.8% | [3] -12.2% | [4] -36.3% | [5] -2.55% | [6] 10.2%

CC(=O)OCC1OC(n2cnc3c(N)ncnc32)C(O)C1O (configuration not stated)
inactive: [1] -3.7% | [2] -6.45% | [3] -6.15% | [4] -39.7% | [5] 4.5% | [6] -11.2%

O=C=Nc1cc(Cl)ccc1Cl
inactive: [1] 38.5% | [2] 21.8% | [3] 17.4% | [4] -24.4% | [5] 7.95% | [6] 28.9%

Cc1c2cnccc2c(C)c2c1c1ccccc1n2CCNCc1ccccc1
inactive: [2] 50.4% | [4] -7.75% | [5] 1.15% | [6] 66.7%
active: [1] 98.2% | [3] 92.7%

COc1ccc(NC(=O)Oc2ccc(OC)cc2)cc1
inactive: [1] 5.75% | [2] 12.2% | [3] 0.75% | [4] 11.2% | [5] 5.5% | [6] -16.1%

Nc1nc(-c2cc(Br)ccc2N=NN2CCOCC2)nc2ccc(Br)cc12
active: [1] 98.8% | [2] 99.1% | [3] 99.3% | [4] 98.8% | [5] 99% | [6] 99%

N[C@@H]1CCCC[C@H]1O
inactive: [1] -0.35% | [2] -5.5% | [3] -8.7% | [4] -24.9% | [5] -5.9% | [6] -16.1%
